About 14,000 (4.5%) of roughly 310,000 compounds showed an effect of 50% or more. The effect is printed as a negative number. What follows is part of a selection rich in strong results, with near analogues and random picks from the rest.
The compounds below were run against human ether-à-go-go-related gene (hERG) potassium channel (human, UniProt Q12809) (assay: primary screen, population patch clamp on CHO cells stably expressing hERG; higher = less effect of the substance).
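Note: peak tail current of the secondary pulse compared with the same well before compound.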

human ether-à-go-go-related gene (hERG) potassium channel, sequence (Q12809 whole entry, looked up): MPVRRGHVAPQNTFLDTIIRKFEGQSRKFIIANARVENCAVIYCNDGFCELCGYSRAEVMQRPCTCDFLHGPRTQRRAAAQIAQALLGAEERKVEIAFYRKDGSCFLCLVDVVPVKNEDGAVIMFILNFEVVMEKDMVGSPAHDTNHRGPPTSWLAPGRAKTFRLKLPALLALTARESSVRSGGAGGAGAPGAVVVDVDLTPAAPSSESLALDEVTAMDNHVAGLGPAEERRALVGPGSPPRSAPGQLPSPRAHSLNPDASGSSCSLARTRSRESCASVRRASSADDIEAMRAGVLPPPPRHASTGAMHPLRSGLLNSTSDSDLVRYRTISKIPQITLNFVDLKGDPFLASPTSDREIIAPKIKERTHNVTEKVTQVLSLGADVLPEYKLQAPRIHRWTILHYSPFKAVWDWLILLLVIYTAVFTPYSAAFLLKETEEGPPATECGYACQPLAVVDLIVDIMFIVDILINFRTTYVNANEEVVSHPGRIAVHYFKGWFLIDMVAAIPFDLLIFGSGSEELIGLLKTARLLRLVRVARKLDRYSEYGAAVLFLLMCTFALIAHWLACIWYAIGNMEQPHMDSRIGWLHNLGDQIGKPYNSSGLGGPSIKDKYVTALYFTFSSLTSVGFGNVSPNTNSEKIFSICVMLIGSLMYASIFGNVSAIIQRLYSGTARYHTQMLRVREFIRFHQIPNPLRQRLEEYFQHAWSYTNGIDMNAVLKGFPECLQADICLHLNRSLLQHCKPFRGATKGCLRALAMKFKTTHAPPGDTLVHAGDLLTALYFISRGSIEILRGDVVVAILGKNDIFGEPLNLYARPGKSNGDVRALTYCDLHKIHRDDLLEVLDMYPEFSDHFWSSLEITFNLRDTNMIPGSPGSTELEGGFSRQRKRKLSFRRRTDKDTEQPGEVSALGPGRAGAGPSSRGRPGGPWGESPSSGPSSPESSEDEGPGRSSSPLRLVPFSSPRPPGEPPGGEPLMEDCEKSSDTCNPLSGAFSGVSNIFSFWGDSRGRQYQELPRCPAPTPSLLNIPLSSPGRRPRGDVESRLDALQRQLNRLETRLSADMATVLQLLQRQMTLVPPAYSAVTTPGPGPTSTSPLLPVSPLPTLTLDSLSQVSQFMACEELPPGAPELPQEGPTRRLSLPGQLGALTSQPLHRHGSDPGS

| SMILES | hERG current change (%, negative = inhibition) at 10uM |
| --- | --- |
| Cc1ccc([N+](=O)[O-])cc1NC(=O)CN1CCCCC1 | -11.7% |
| COc1cccc(-c2nn(-c3ccc(C)cc3)cc2C(=O)N2CCc3cc(OC)c(OC)cc3C2)c1 | -31.7% |
| O=C(O)CCCNC(=O)/C(=C\c1ccccc1F)NC(=O)c1ccccc1 | 13.4% |
| c1ccc(C2CC(c3ccccc3)n3ncnc3N2)cc1 (stereo not drawn) | -17.3% |
| CC(C)C[C@H]1CN=C(N(C)C)N1CCCCc1ccccc1 | -64.7% |
| CCOC(=O)c1cc(C)n(-c2c(C)n(C)n(-c3ccccc3)c2=O)c1C | 21.6% |
| CCCCn1c(O)c(N=NC(=O)c2ccccc2NS(=O)(=O)c2cccs2)c2ccccc21 | -2.54% |
| CCN(CC)S(=O)(=O)c1cc(NC(=O)c2cc([N+](=O)[O-])ccc2N2CCOCC2)ccc1C | -20.5% |
| O=C1CCN(Cc2ccc(Br)cc2)CCN1[C@H](CO)c1ccccc1 | -3.45% |
| O=C(CSc1nc(-c2ccccc2)cs1)Nc1cccc([N+](=O)[O-])c1 | 6.45% |
| COc1ccc(C(CNS(=O)(=O)c2ccc(F)cc2)N2CCN(C)CC2)cc1 (stereo not drawn) | -32.5% |
| O=C1CCc2cc(S(=O)(=O)NCc3ccccc3Cl)ccc2N1 | -23.4% |
| COc1cc(-c2noc(C)c2-c2ccc3[nH]ccc3c2)cc(OC)c1OC | 8.02% |
| CN(CC(=O)Nc1ccc(F)c(F)c1F)C(=O)C1CSC2(C)CCC(=O)N12 (stereo not drawn) | -5.92% |
| CC(C)CC(=O)N/N=C/c1c(N)n(C)c(=O)n(C)c1=O | 21.7% |
| CC(C)(C)c1ccc(C(=O)NNC(=S)NCC2CCCO2)cc1 (stereo not drawn) | 14.4% |
| COc1cccc(OCC(O)CN2CCc3ccccc3C2)c1.Cl (stereo not drawn) | -71.1% |
| CC(C)c1ccc(S(=O)(=O)N2CCN(C(=O)n3ccnc3)CC2)cc1 | -35.8% |
| Cc1cccc(Cl)c1NC(=O)N1CCN(c2ccnc3cc(Cl)ccc23)CC1 | -16.8% |
| Cc1c(CN2CCC(n3nccc3NC(=O)C3CC3)CC2)[nH]c2ccccc12 | -61% |
| CCc1ccc(OCC(=O)N2CCN=C2c2ccccc2)cc1 | -5.36% |
| COc1cccc(NC(=O)c2ccccc2-c2ccccc2C(=O)O)c1 | 10.1% |
| CC(C)Cn1nc(-c2ccccc2)c2ccccc2c1=O | 20.1% |

| SMILES | hERG current change (%, negative = inhibition) at 10uM |
| --- | --- |
| CCOC(=O)c1ccccc1NC(=O)COC(=O)C1=COCCO1 | 4.78% |
| Cc1ccc(C(CNS(=O)(=O)c2ccc(Cl)cc2)N2CCN(C)CC2)cc1 (stereo not drawn) | -72.8% |
| COc1ccc(CNC(=O)COC(=O)c2ccc(C)c(S(=O)(=O)N3CCOCC3)c2)cc1OC | 6.13% |
| CNC(=O)c1[nH]cnc1C(=O)NCC(=O)OCc1ccccc1 | 13.9% |
| CCOc1cccc(C(=O)NC(=S)Nc2ccc(N3CCCC3)cc2)c1 | 10.8% |
| COc1ccc(C(CNC(=O)c2cc(S(=O)(=O)NCc3ccccc3)ccc2C)N2CCOCC2)cc1 (stereo not drawn) | -19% |
| CC(C)(C)NC(=O)COc1ccc(CNc2ccc3[nH]c(=O)[nH]c3c2)cc1 | -1.87% |
| CC(C)/C=C/C(=O)N1CCC(N2CCC(C(=O)N3CCOCC3)CC2)CC1 | 11% |
| CCCCc1ccc(-c2nc(N)n[nH]2)cc1 | 6.27% |
| Cc1c(CNCCc2ccc(Cl)cc2)c(C(=O)O)c(C)n1Cc1ccccc1 | -50.1% |
| COc1ccc(CCNC(=O)c2cc3c(=O)n4ccccc4nc3n(C3CCCCC3)c2=N)cc1OC | -76.6% |
| COc1ccc(-c2c(-c3cc(OC)cc(OC)c3)n(C)c3ccc(-c4ccc(S(N)(=O)=O)cc4)cc23)cc1 | 14.8% |
| COc1ccc(/C=N/NC(=O)c2ccccc2OCc2ccccc2)c(OC)c1 | -53.8% |
| CN1CCN(S(=O)(=O)c2ccc([N+](=O)[O-])cc2)CC1 | -14.6% |
| C=CCSc1n[nH]c(-c2ccc(OCCCC)cc2)n1 | -7.32% |
| COc1ccc(-c2nc3cc(C)ccn3c2NCC2CCCO2)cc1OC.Cl (stereo not drawn) | -71.2% |
| CCCCNC(=S)NNC(=O)c1cc(-c2cccnc2)nc2ccccc12 | -7.41% |
| COc1cccc(-n2ccnc2SCC(=O)Nc2nccs2)c1 | -6.22% |
| Cn1cc(/C=C(\NC(=O)c2ccccc2Cl)C(=O)NCCN2CCOCC2)c2ccccc21 | -30% |
| O=C(COC(=O)c1ccccc1NC(=O)c1ccco1)Nc1ccc2c(c1)OC(F)(F)O2 | 12.2% |
| CCCCNCC(O)(c1ccc(Cl)cc1)c1ccc(Cl)cc1 | -68% |
| CCCc1ccc(OCC(O)CN2CCc3ccccc3C2)cc1.Cl (stereo not drawn) | -71.5% |
| Cc1ccc2c(c1)C1CN(C)CCC1N2C(=O)c1ccc(Br)o1 (stereo not drawn) | -38% |

| SMILES | hERG current change (%, negative = inhibition) at 10uM |
| --- | --- |
| Cc1c(CN2CCCC(C(=O)Nc3cccc(-n4cccn4)c3)C2)cnn1C (stereo not drawn) | 7.86% |
| CCn1c(SCC(=O)Nc2nnc(C)s2)nnc1-c1ccco1 | -5.98% |
| COc1ccc(NC(=O)COC(=O)CCNS(=O)(=O)c2ccc(Cl)cc2)cc1 | -23.2% |
| COc1ccccc1CN1CC(C(=O)N2CCOCC2)CCC1=O (stereo not drawn) | -14.6% |
| Cc1ccc2nc(/C(C#N)=C/c3ccc(O)c(O)c3)[nH]c2c1 | 7.82% |
| Cc1ccccc1-c1ccc(/C=C2/SC(N3CCOCC3)=NC2=O)o1 | -15.9% |
| Cc1ccc(NC(=O)c2cc(=O)n(Cc3ccccc3)c(=O)[nH]2)cc1C | 35.8% |
| C/C(=N/NS(=O)(=O)c1ccc(C(C)(C)C)cc1)c1ccc2c(c1)OCO2 | -3.17% |
| O=C(CSc1nnc(C2CC2)n1C1CC1)Nc1cccc(Br)c1 | -75.1% |
| Cc1cccc(OCC(=O)NCc2cc(C)nc3ccccc23)c1 | -9.05% |
| CC(=O)n1cc(N(C(=O)CCl)c2ccc([N+](=O)[O-])cc2)c2ccccc21 | -57.1% |
| COc1cc(C=O)ccc1OCCOCCOc1ccc(Cl)cc1 | -37.6% |
| C=CCn1c(SCn2nnc3ccccc3c2=O)nnc1C1CCCCC1 | -14.1% |
| COc1cc(/C=C2\C(=O)NN(c3ccccc3)C2=O)cc([N+](=O)[O-])c1O | 22% |
| COc1ccc(C(=O)NCCc2c[nH]c3ccccc23)cc1S(=O)(=O)N1CCOCC1 | -9.63% |
| C=CCn1c(SCC#N)nc2sc(CC)cc2c1=O | -16.5% |
| CC(C)c1ccc(/C=C2\SC(=S)N(CCC(=O)NCCCn3ccnc3)C2=O)cc1 | -17.3% |
| Cn1cc(C(=O)c2ccc(Cl)cc2)cc1-c1nc2ccccc2n1C | -47.9% |
| Cc1ccc(C)c(Nc2cc(C)nc(-c3ccccc3O)n2)c1 | 15% |
| O=C(CCC(=O)N1CCOc2ccccc21)NC1CCCCCC1 | -20.8% |
| O=C(O)c1ccccc1C(=O)c1ccc(Oc2ccccc2)cc1 | 8.12% |
| Cc1cccc(C)c1OCc1cc(C(=O)N2CCN3CCCC3C2)no1 (stereo not drawn) | -19.5% |
| Cc1nn(CCCC(=O)N2CCc3ccccc3C2)c(=O)c2cc3sccc3n12 | -75.5% |

| SMILES | hERG current change (%, negative = inhibition) at 10uM |
| --- | --- |
| O=C(Cn1nnc(-c2ccccc2)n1)N1CCN(S(=O)(=O)c2ccc(Cl)cc2)CC1 | 3.96% |
| C[n+]1c(/C=C/c2ccc(O)cc2)ccc2ccccc21.[I-] | -40.3% |
| COc1ccc(OC)c(NC(=O)CCN2CCN(c3ccccc3F)CC2)c1 | -22.1% |
| CN(C(=O)c1cc2c(s1)-c1ccccc1S(=O)(=O)C2)c1ccccc1 | -0.0159% |
| COc1ccc(-c2nn(C)c(=O)c3ccccc23)cc1NC(=O)Cn1nc(-c2ccccc2)c2ccccc2c1=O | 5.06% |
| CCCCN1CCCC1CNC(=O)c1cc(C#N)c2ccccc2c1OC (stereo not drawn) | -64.3% |
| CCc1cc2c(NCCN3CCCCC3)ncnc2s1.Cl | -71.9% |
| Clc1cccc(Cl)c1OCCCCN1CCCCC1.O=C(O)C(=O)O | -40.8% |
| CCN(CC)CCNC(=O)c1cc2c(s1)-c1ccccc1SC2 | -77.8% |
| CCc1cc2c(cc3c(=O)n(CC(=O)NCCCN(CC)CC)nc(CC)n32)s1 | -34.9% |
| CCc1c(C)nc2ncnn2c1N1CCC(C(=O)N2CCN(c3ccc(F)cc3)CC2)CC1 | -67.9% |
| CCCCN(CC)Cc1c(C)[nH]c2ccccc2c1=O | -20.7% |
| CCOC(=O)n1n[n+]([O-])c2ccccc21 | 35.5% |
| O=C(c1ccc(-c2ccc([N+](=O)[O-])cc2)o1)N1CCCCC1 | -58.4% |
| COC(=O)c1cccc(NC(=O)CSc2nnc(COc3ccccc3)n2C)c1 | -7.84% |
| CCN(CC)S(=O)(=O)c1ccc(OC)nc1 | 10.4% |
| CC(CN1CCCC1)OC(=O)C(c1ccccc1)c1ccccc1.Cl (stereo not drawn) | -42.2% |
| COC(=O)CSc1nc(C)c(Oc2ccccc2)c(=O)[nH]1 | 11.6% |
| CCC1CCCCN1C(=O)Nc1cccc(NC(=O)N2CCCCC2CC)c1 (stereo not drawn) | 9.57% |
| O=C(c1cc2ccccc2o1)N1CCN=C1SCc1cccc(F)c1 | -7.82% |
| O=C(CCNc1cc(Cl)cc(Cl)c1)c1ccco1 | -4.77% |

— publication PMC4336329 (PLoS ONE, 2015)
